# Compound activity as filed in PubChem BioAssay.
# Sfp inh: blocks B. subtilis Sfp PPTase activity. Biochemical Sfp PPTase activity, qHTS. Potency, µM, actives largely listed as inhibitors. 310,000 tested, 3.5% active. AID 1490;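 further: the enzyme is Sfp with the accession as filed and its product quenches rhodamine fluorescence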
#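 Fluorescence-quenching assay: 15 nM Sfp-PPTase preincubated 15 min at room temperature with compound, then 5 uM rhodamine-CoA and 12.5 uM BHQ-2-labelled YbbR peptide added. Fluorescence (ex 525/em 598 nm) read at start and after 30 min; difference gives rate.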
# TCR act: activators of T cell receptors; primary human leukocytes, anti-CD3, IL-2 HTRF, 48 h; Potency, µM (titrated, usually from 9.22 µM), usual class: activators; 330,000 tested, under 10 active; AID 504894
#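 Primary human leukocytes incubated 48 hr with anti-CD3 beads plus compound, without co-stimulation. Secreted IL-2 measured by HTRF (europium cryptate/d2 anti-IL-2 pair, 320 nm excitation, 665 nm emission).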
# uPA generation: cell surface uPA generation inhibition. cell surface uPA generation assay, qHTS. Potency, µM (doses to about 38.3 µM), usual class: inhibitors. 330,000 tested, 0.31% active. AID 540303; active means well fitted inhibition curve with a large enough effect; inconclusive means small, poorly fitted or top-dose-only effect; inactive means no such curve, though single readings can be large or run the other way; tested in mouse RAW 264.7 cells; further: nearly all actives have a fitted effect of over 55% in size
# ClpP mod: qHTS Assay for Activators of ClpP. Potency, µM (top dose mostly 57.5 µM). purified B. subtilis ClpP, FRET peptide cleavage, 20 min. ATP-dependent Clp protease proteolytic subunit (Bacillus subtilis (strain 168)), P80244. 340,000 tested, 1.9% active; active means well fitted falling curve with a large enough effect; inconclusive means small, poorly fitted or top-dose-only effect; inactive means no such curve, though single readings can be large or run the other way; further: the source files actives as falling curves though it sought activators and does not explain the sign; nearly all actives have a fitted effect of over 65% in size
#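 FRET quenching reversal measured ClpP activation: 10 microg/mL B. subtilis ClpP at pH 8 with the FRET-FV decapeptide, read at 430 nm after 320 nm excitation. The 20-min minus 0-min signal was scaled between DMSO/no-enzyme wells and ADEP (5.8 microM final).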
# A number is an active result; i = inactive; ? = inconclusive; nt = no result given; ! = not active in a repeat. Most compounds without a hit are left out; they make up all but 4.2% or so of the library. Unless noted, the call rests on the fitted dose curve; in most records, active means well fitted curve in the direction sought with a large enough effect; inconclusive means small, poorly fitted or top-dose-only effect, or another doubt; inactive means no such curve, though single readings can be large; an effect the other way counts as inactive or inconclusive.
SMILES,Sfp inh,TCR act,uPA generation,ClpP mod
COc1ccc(CCNC(=O)c2ccc(Cn3c(SCc4ccccc4)nc4cccnc43)cc2)cc1,nt,nt,nt,32µM
CC(=O)c1cccc(NC(=O)CN2CCN(Cc3ccccc3)CC2)c1,56µM,i,i,i
CCNc1ccccc(C(=O)/C=C/c2ccc3c(c2)OCO3)c1=O,45µM,i,i,i
Cc1noc(C)c1CN1C(=O)c2ccccc2C1=O,i,i,i,i
O=C1C2CCCCN2C(=O)N1CCN1CCN(c2cccc(Cl)c2)CC1 (centres undefined),nt,i,i,i
CC(C)CCNC(=O)Cn1nc(N2CCN(c3ccccc3)CC2)ccc1=O,nt,nt,nt,i
COc1ccc([C@H]2C[C@@H](O)[C@H](n3cc(COC(=O)c4ccccc4)nn3)CN2C(=O)c2cccs2)cc1,nt,nt,nt,i
CCOc1ccc(N2CC(C(=O)Nc3nnc(CC)s3)CC2=O)cc1 (centres undefined),56µM,i,i,nt
COc1ccc(OC(=O)c2cc(-c3ccc4c(c3)OCCO4)on2)cc1,nt,nt,nt,i
CC(C)c1nc2oc3c(=O)[nH]cnc3c2c2c1COC(C)(C)C2,i,i,i,i
COc1ccc(CNC(=S)Nc2ccc3nc(N4CCN(C)CC4)cc(C)c3c2)cc1,i,i,i,nt
CN1CCN(C(=O)/C(=C/c2ccco2)NC(=O)c2ccccc2)CC1,i,i,i,nt
O=C(NCc1ccco1)C1CC(c2c(Cl)cccc2Cl)=NO1 (centres undefined),79.4µM,i,?,i
O=C(Nc1nnc(-c2ccco2)s1)c1ccccc1,45µM,nt,i,i
O=C(NCCCN1CCCC1=O)c1cccc(NS(=O)(=O)c2ccccc2)c1,nt,i,i,35µM
CCCCCc1c(O)c2ccccc2[nH]c1=O,i,i,i,25.1µM
CCn1c(=O)[nH]c2ccccc21,i,nt,nt,nt
COc1ccc(C(=O)NCCc2nnc3ccc(SCC(=O)Nc4ccccc4F)nn23)cc1,i,i,i,i
NCCSSCCN,45µM!,i,i,i
O=C1NC(=S)SC1=Cc1ccccc1C(=O)O,nt,nt,nt,i
COc1ccc(C(=O)Nc2nc3n(n2)C(c2ccccc2)C=C(c2ccccc2)N3)cc1 (centres undefined),nt,nt,nt,i
COC(=O)c1c(NC(=O)Cn2nc(C(F)F)cc2C(F)F)sc(C)c1C,56µM,i,i,i
Cc1ccc(NC(=O)C2CCCN2S(=O)(=O)c2ccc3c(c2)n(C)c(=O)c(=O)n3C)cc1C (centres undefined),i,i,i,i
COC(=O)c1ccccc1NC(=O)c1ccc2c(c1)C(=O)N(Cc1ccco1)C2=O,nt,i,i,28µM
COc1ccc(-c2nn(Cc3ccccc3)cc2C(=O)N2CCN(c3ccccn3)CC2)cc1OC,nt,i,i,?
SMILES,Sfp inh,TCR act,uPA generation,ClpP mod
CCOC(=O)Cn1c(-c2ccccn2)nc2ccccc21,i,i,i,28.2µM
CCN(CC)c1ccc(/C=C(\C#N)C(=O)c2ccc(Br)cc2)cc1,i,i,i,i
C=C1CC(COc2ccc3c(C)c(Cl)c(=O)oc3c2)(c2ccccc2)OC1=O (centres undefined),nt,i,i,?
CC(/C=C/c1ccco1)=N\NC(=O)c1cc(C)[nH]n1,18µM,i,nt,i
CC(=O)N1CCCc2cc(S(=O)(=O)NC(C(=O)NC(C)c3ccccc3)C(C)C)ccc21 (centres undefined),i,i,i,i
Cc1cc(CNC(=O)c2cc(-c3ccccc3)nc3ccccc23)nn1C,i,i,i,i
CCCCC(=O)N/N=C/c1ccc(Sc2cccc3cccnc23)o1,35µM,i,i,?
CCOC(=O)CCSc1nc(-c2ccc3c(c2)OCO3)cc(C(F)(F)F)c1C#N,i,i,i,i
CC(/C=C/c1ccc(Cl)o1)=C\C(=O)O,32µM,i,i,i
CC(=O)Oc1ccc(C(=O)[C@H]2[C@H]3C(=O)N(c4ccc(C)cc4C)C(=O)[C@H]3[C@@H]3C=CC=NN32)cc1,50µM,i,i,nt
Cc1c(O)nc(SC2CC(=O)N(c3ccccc3)C2=O)[nH]c1=O (centres undefined),79µM,i,i,i
COc1ccc(OC)c(-n2c(SCC(=O)NCC3CCCO3)nc3ccccc3c2=O)c1 (centres undefined),nt,i,i,i
COc1cc2[nH]c(Cl)c([N+](=O)[O-])c2cc1OC,89µM,i,i,nt
Nc1ccc(C(=O)Nc2ccc(OC(F)(F)C(F)F)c(NC(=O)c3ccc(N)cc3)c2)cc1,i,i,i,15.8µM
Cc1cc(/C=N/n2cnnc2)c(C)n1-c1ccc(OCc2ccc(Cl)cc2Cl)cc1,35.5µM,i,i,?
N#C/C(=C/c1ccc(Cl)cc1)c1nc(-c2ccc(Br)cc2)cs1,nt,nt,nt,i
CC(C)[C@@H]1[C@H]2CC[C@H](C2)[C@H]1N,i,nt,nt,nt
CCCN1CNc2c(c(=O)[nH]c(=S)n2CCc2cc(OC)cc(OC)c2)C1,nt,nt,nt,i
C#CCOc1ccc(Cl)cc1/C=C1/C(=O)ON=C1C,50.1µM,i,i,nt
COC(=O)C(C)Oc1cc(C)ccc1COc1ccc(-n2nc(C)n(C(F)F)c2=O)cc1 (centres undefined),nt,i,i,nt
Cc1ccc2c(/C=C/c3ccc(N(C)C)cc3)ccnc2c1,nt,nt,nt,i
CCCCc1ccc(/C=C2\C(=O)c3ccccc3C(O)=C2C(=O)OCC)cc1,3.2µM,nt,nt,nt
COc1ccc2[nH]c(=O)c(CN(CC3CCCO3)C(=S)Nc3cccc(C)c3)cc2c1 (centres undefined),56µM,i,i,nt
CN(C)S(=O)(=O)c1cccc(C(=O)OCC(=O)Nc2sccc2C#N)c1,79.4µM,i,i,i
COc1ccc(C(=O)OC2CCCCC2CN(C)C)cc1 (centres undefined),i,i,i,i
SMILES,Sfp inh,TCR act,uPA generation,ClpP mod
CN(C)CCC(=O)N1C/C(=C/c2ccccc2)C(=O)/C(=C\c2ccccc2)C1,nt,i,i,35µM
O=C(OCC#CCSc1nnc(-c2cccc3ccccc23)o1)c1ccco1,i,i,i,28µM
Cc1ccc(NCc2nc3ccccc3n2C)cc1,?,i,i,14µM
O=C(NCC(=O)N(c1cccnc1)C(C(=O)NC1CCCC1)c1cccs1)c1ccco1 (centres undefined),i,i,i,nt
O=C(/C=C/c1ccc([N+](=O)[O-])s1)N1CCCC1,i,i,11.2µM,i
COc1ccc(C(=O)NC(=S)Nc2nnn(C)n2)cc1,56µM,i,i,i
O=C(CCN1C(=O)c2ccccc2C1=O)Nc1ccc(-c2nc3ccccc3s2)cc1,i,i,i,i
CCOC(=O)N1CCN(C(=O)COc2ccc3c(c2)C(=O)CC(C)(C)O3)CC1,i,i,i,i
CCOC(=O)N1CCN(C(=O)CCCCCn2c(=S)[nH]c3ccsc3c2=O)CC1,?,i,i,nt
CC1CCN(C(=O)/C(=C\c2ccco2)NC(=O)c2ccccc2)CC1,i,i,i,nt
COc1cc2c(cc1OC)n(CC(=O)c1ccc(C)cc1)c(=O)n1nc(CCn3nc(C)cc3C)nc21,nt,nt,nt,i
O=C1CC(c2ccc(Cl)cc2)CC(=O)C1CS(=O)(=O)c1ccccc1 (centres undefined),i,i,i,nt
O=C(NOC(=O)c1c(F)cccc1Cl)c1ccc(Cl)c(Cl)c1,i,i,i,i
O=C(CCSc1ccccc1)N1CCN(c2ccccc2)CC1,i,i,i,nt
